According to the supplement of paper PMC12282887:
± gives the standard deviation of the averaged measurements.

How the values were obtained:
Assay in all cases: promoter activity interaction Z-score (Lux/OD deviation from empty-vector control); higher = stronger promoter induction by the compound
[1] = system: E. coli BW25113 acrABp lux reporter
How it was run: (§1)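 E. coli BW25113 (wild type or marA, soxS or rob deletion) carrying low-copy luxCDABE promoter reporters grew in 40 µl LB Lennox in 384-well plates at 37°C. Each compound was tested at four 1:2 dilutions in biological duplicates. OD600 and luminescence were read every 30 min for 12 h. Areas were taken over 0–8 h (wild type) or 1–9 h (mutants), and wells below 10% of median growth area were removed. The score is the Z-transformed residual of growth-normalised luminescence fitted against the empty-vector control.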

[2] = system: E. coli BW25113 marRABp lux reporter
How it was run: as §1

[3] = system: E. coli BW25113 micFp lux reporter
How it was run: as §1

[4] = system: E. coli BW25113 ompFp lux reporter
How it was run: as §1

[5] = system: E. coli BW25113 robp lux reporter
How it was run: as §1

[6] = system: E. coli BW25113 soxSp lux reporter
How it was run: as §1

[7] = system: E. coli BW25113 tolCp lux reporter
How it was run: as §1

[8] = 19.1 µg/ml, genetic background: wild type
[9] = 19.1 µg/ml, genetic background: ΔmarA
[10] = 19.1 µg/ml, genetic background: Δrob
[11] = 19.1 µg/ml, genetic background: ΔsoxS
[12] = 38.3 µg/ml, genetic background: wild type
[13] = 38.3 µg/ml, genetic background: ΔmarA
[14] = 38.3 µg/ml, genetic background: Δrob
[15] = 38.3 µg/ml, genetic background: ΔsoxS
[16] = 76.6 µg/ml, genetic background: wild type
[17] = 76.6 µg/ml, genetic background: ΔmarA
[18] = 76.6 µg/ml, genetic background: Δrob
[19] = 76.6 µg/ml, genetic background: ΔsoxS
[20] = 153.1 µg/ml, genetic background: wild type
[21] = 153.1 µg/ml, genetic background: ΔmarA
[22] = 153.1 µg/ml, genetic background: Δrob
[23] = 153.1 µg/ml, genetic background: ΔsoxS

## Nc1ccc(C(=O)O)c(O)c1 [4-Aminosalicylic acid]
[1]; [8]
  promoter activity interaction Z-score: -0.149 ± 0.057
[1]; [9]
  promoter activity interaction Z-score: -0.463 ± 0.94
[1]; [10]
  promoter activity interaction Z-score: -0.0648 ± 0.1
[1]; [11]
  promoter activity interaction Z-score: 0.0906 ± 0.23
[1]; [12]
  promoter activity interaction Z-score: -0.194 ± 0.071
[1]; [13]
  promoter activity interaction Z-score: -0.226 ± 0.02
[1]; [14]
  promoter activity interaction Z-score: 0.179 ± 0.24
[1]; [15]
  promoter activity interaction Z-score: 0.221 ± 0.28
[1]; [16]
  promoter activity interaction Z-score: -0.276 ± 0.035
[1]; [17]
  promoter activity interaction Z-score: -0.0192 ± 0.31
[1]; [18]
  promoter activity interaction Z-score: -0.218 ± 0.18
[1]; [19]
  promoter activity interaction Z-score: -0.00319 ± 0.25
[1]; [20]
  promoter activity interaction Z-score: -0.212 ± 0.19
[1]; [21]
  promoter activity interaction Z-score: 0.164 ± 0.025
[1]; [22]
  promoter activity interaction Z-score: 0.0189 ± 0.39
[1]; [23]
  promoter activity interaction Z-score: 0.952 ± 1.3
[2]; [8]
  promoter activity interaction Z-score: 0.109 ± 0.4
[2]; [9]
  promoter activity interaction Z-score: 0.307 ± 0.0067
[2]; [10]
  promoter activity interaction Z-score: 0.19 ± 0.12
[2]; [11]
  promoter activity interaction Z-score: 0.147 ± 0.18
[2]; [12]
  promoter activity interaction Z-score: 0.0516 ± 0.015
[2]; [13]
  promoter activity interaction Z-score: 0.172 ± 0.09
[2]; [14]
  promoter activity interaction Z-score: 0.493 ± 0.39
[2]; [15]
  promoter activity interaction Z-score: 0.161 ± 0.086
[2]; [16]
  promoter activity interaction Z-score: -0.0573 ± 0.025
[2]; [17]
  promoter activity interaction Z-score: -0.242 ± 0.12
[2]; [18]
  promoter activity interaction Z-score: 0.384 ± 0.31
[2]; [19]
  promoter activity interaction Z-score: -0.0494 ± 0.21
[2]; [20]
  promoter activity interaction Z-score: 0.642 ± 0.055
[2]; [21]
  promoter activity interaction Z-score: 0.698 ± 0.021
[2]; [22]
  promoter activity interaction Z-score: 0.956 ± 0.3
[2]; [23]
  promoter activity interaction Z-score: 0.968 ± 0.13
[3]; [8]
  promoter activity interaction Z-score: 0.127 ± 0.069
[3]; [9]
  promoter activity interaction Z-score: 0.157 ± 0.12
[3]; [10]
  promoter activity interaction Z-score: 0.223 ± 0.068
[3]; [11]
  promoter activity interaction Z-score: 0.335 ± 0.24
[3]; [12]
  promoter activity interaction Z-score: 0.103 ± 0.31
[3]; [13]
  promoter activity interaction Z-score: 0.0571 ± 0.12
[3]; [14]
  promoter activity interaction Z-score: 0.346 ± 0.16
[3]; [15]
  promoter activity interaction Z-score: 0.348 ± 0.31
[3]; [16]
  promoter activity interaction Z-score: 0.399 ± 0.11
[3]; [17]
  promoter activity interaction Z-score: 0.312 ± 0.014
[3]; [18]
  promoter activity interaction Z-score: 0.842 ± 0.12
[3]; [19]
  promoter activity interaction Z-score: 0.567 ± 0.32
[3]; [20]
  promoter activity interaction Z-score: 0.955 ± 0.34
[3]; [21]
  promoter activity interaction Z-score: 0.278 ± 0.066
[3]; [22]
  promoter activity interaction Z-score: 1.89 ± 0.16
[3]; [23]
  promoter activity interaction Z-score: 2.24 ± 0.04
[4]; [8]
  promoter activity interaction Z-score: -0.191 ± 0.28
[4]; [9]
  promoter activity interaction Z-score: -0.0337 ± 0.042
[4]; [10]
  promoter activity interaction Z-score: 0.485 ± 0.12
[4]; [11]
  promoter activity interaction Z-score: 0.498 ± 0.63
[4]; [12]
  promoter activity interaction Z-score: -0.538 ± 0.33
[4]; [13]
  promoter activity interaction Z-score: 0.43 ± 0.48
[4]; [14]
  promoter activity interaction Z-score: 0.92 ± 0.71
[4]; [15]
  promoter activity interaction Z-score: 0.203 ± 0.35
[4]; [16]
  promoter activity interaction Z-score: -0.751 ± 0.39
[4]; [17]
  promoter activity interaction Z-score: -0.414 ± 0.39
[4]; [18]
  promoter activity interaction Z-score: -0.49 ± 0.65
[4]; [19]
  promoter activity interaction Z-score: -0.5 ± 0.67
[4]; [20]
  promoter activity interaction Z-score: -0.516 ± 0.52
[4]; [21]
  promoter activity interaction Z-score: 0.0436 ± 0.35
[4]; [22]
  promoter activity interaction Z-score: 0.0977 ± 1
[4]; [23]
  promoter activity interaction Z-score: 0.625 ± 1.1
[5]; [8]
  promoter activity interaction Z-score: -0.222 ± 0.014
[5]; [9]
  promoter activity interaction Z-score: -0.199 ± 0.69
[5]; [10]
  promoter activity interaction Z-score: -0.314 ± 0.28
[5]; [11]
  promoter activity interaction Z-score: -0.201 ± 0.76
[5]; [12]
  promoter activity interaction Z-score: -0.158 ± 0.15
[5]; [13]
  promoter activity interaction Z-score: 0.308 ± 0.07
[5]; [14]
  promoter activity interaction Z-score: 0.333 ± 0.35
[5]; [15]
  promoter activity interaction Z-score: 0.11 ± 0.31
[5]; [16]
  promoter activity interaction Z-score: -0.0528 ± 0.63
[5]; [17]
  promoter activity interaction Z-score: -0.845 ± 0.11
[5]; [18]
  promoter activity interaction Z-score: -0.29 ± 0.49
[5]; [19]
  promoter activity interaction Z-score: -0.381 ± 0.64
[5]; [20]
  promoter activity interaction Z-score: -0.356 ± 0.24
[5]; [21]
  promoter activity interaction Z-score: 0.439 ± 0.5
[5]; [22]
  promoter activity interaction Z-score: -0.252 ± 0.99
[5]; [23]
  promoter activity interaction Z-score: 0.0401 ± 0.42
[6]; [8]
  promoter activity interaction Z-score: 0.0858 ± 0.3
[6]; [9]
  promoter activity interaction Z-score: 0.563 ± 0.097
[6]; [10]
  promoter activity interaction Z-score: 0.674 ± 0.079
[6]; [11]
  promoter activity interaction Z-score: 0.458 ± 0.71
[6]; [12]
  promoter activity interaction Z-score: -0.0504 ± 0.074
[6]; [13]
  promoter activity interaction Z-score: 0.547 ± 0.088
[6]; [14]
  promoter activity interaction Z-score: 0.688 ± 0.15
[6]; [15]
  promoter activity interaction Z-score: 0.377 ± 0.54
[6]; [16]
  promoter activity interaction Z-score: 0.102 ± 0.028
[6]; [17]
  promoter activity interaction Z-score: 0.199 ± 0.076
[6]; [18]
  promoter activity interaction Z-score: 0.581 ± 0.14
[6]; [19]
  promoter activity interaction Z-score: 0.29 ± 0.88
[6]; [20]
  promoter activity interaction Z-score: -0.173 ± 0.12
[6]; [21]
  promoter activity interaction Z-score: 0.349 ± 0.045
[6]; [22]
  promoter activity interaction Z-score: 0.403 ± 0.16
[6]; [23]
  promoter activity interaction Z-score: 0.259 ± 0.95
[7]; [8]
  promoter activity interaction Z-score: -0.487 ± 1.9
[7]; [9]
  promoter activity interaction Z-score: -1.05 ± 0.26
[7]; [10]
  promoter activity interaction Z-score: 1.71 ± 2
[7]; [11]
  promoter activity interaction Z-score: -0.0483 ± 0.2
[7]; [12]
  promoter activity interaction Z-score: -0.154 ± 1.3
[7]; [13]
  promoter activity interaction Z-score: -0.0748 ± 0.1
[7]; [14]
  promoter activity interaction Z-score: 0.149 ± 0.17
[7]; [15]
  promoter activity interaction Z-score: 0.687 ± 1.6
[7]; [16]
  promoter activity interaction Z-score: -0.119 ± 0.018
[7]; [17]
  promoter activity interaction Z-score: -0.241 ± 0.77
[7]; [18]
  promoter activity interaction Z-score: 1.64 ± 0.41
[7]; [19]
  promoter activity interaction Z-score: -0.423 ± 0.15
[7]; [20]
  promoter activity interaction Z-score: 0.606 ± 0.32
[7]; [21]
  promoter activity interaction Z-score: 0.0837 ± 0.18
[7]; [22]
  promoter activity interaction Z-score: 0.207 ± 0.77
[7]; [23]
  promoter activity interaction Z-score: 1.76 ± 0.4
